TDP1 block – qHTS Assay for Inhibitors of Tyrosyl-DNA Phosphodiesterase (TDP1); actives 0.28% (n = 350,000); recombinant TDP1, AlphaScreen DNA substrate cleavage; Potency, µM (doses to about 130 µM), for the others: at the top dose activity change, negative = inhibition, hits mostly inhibitors; Tyrosyl-DNA phosphodiesterase 1 (Homo sapiens), Q9NUW8; note: nearly all actives have a fitted effect of over 40% in size
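AlphaScreen read-out: signal falls as enzyme removes the 3' tyrosine-FITC from a 5'-biotinylated DNA oligo (15 nM, 5 min, RT). Enzyme was E. coli-made recombinant Tdp1 at 1 nM, exposed to compound for 15 min beforehand; beads 10 ug/ml, 10 min.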
RECQ1 inh – qHTS Assay for Inhibitors of RecQ-Like Dna Helicase 1 (RECQ1) | ATP-dependent DNA helicase Q1 (Homo sapiens), P46063 | RECQ1 DNA unwinding, red fluorescence kinetic read | Potency, µM (series often up to 57.3 µM), without a hit: at the highest dose activity, negative = inhibition, usual class: inhibitors | actives 0.54% (n = 240,000) | AID 2549, 2010;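 note: plate controls were vehicle for no effect and no enzyme for full effect; nearly all actives have a fitted effect of over 30% in size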
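50 nM RECQ1T1 preincubated 15 min with compound in Tris pH 8.0 buffer with MgCl2, DTT, Tween-20 and 2.5 ug/ml poly(dI-dC); started with 200 nM TAMRA/BHQ-2 forked duplex and 2 mM ATP. Unwinding read as fluorescence (525/598 nm), two reads 2 h apart.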
JMJD2E inh – qHTS Assay for Inhibitors of Human Jumonji Domain Containing 2E (JMJD2E); Lysine-specific demethylase 4E (Homo sapiens), B2RXH2; JMJD2E catalytic domain, FDH-coupled NADH fluorescence (FDH is formaldehyde dehydrogenase); Potency, µM (highest dose often 57.1 µM), for inactives: at the top dose activity change, negative = inhibition, actives largely listed as inhibitors; actives 1.6% (n = 230,000); active = well fitted inhibition curve with a large enough effect, not every such curve was filed as active; inconclusive = small, poorly fitted or top-dose-only effect, or another doubt; inactive = no such curve, though single readings can be large or run the other way;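 note: 0% = wells with enzyme and -100% = buffer wells without enzyme; nearly all actives have a fitted effect of over 50% in size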
Target sequence (B2RXH2 1-337 limits assumed): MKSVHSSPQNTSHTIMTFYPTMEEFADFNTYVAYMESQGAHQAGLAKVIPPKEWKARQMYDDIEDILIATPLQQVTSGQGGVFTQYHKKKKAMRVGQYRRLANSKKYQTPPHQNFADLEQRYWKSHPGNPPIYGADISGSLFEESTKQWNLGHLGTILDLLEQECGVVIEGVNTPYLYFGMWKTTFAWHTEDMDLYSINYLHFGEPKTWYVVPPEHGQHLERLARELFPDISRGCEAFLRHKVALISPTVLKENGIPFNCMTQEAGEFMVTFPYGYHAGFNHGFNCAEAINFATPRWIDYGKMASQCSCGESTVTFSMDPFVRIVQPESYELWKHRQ
BLM helicase inh – qHTS Assay for Inhibitors of Bloom's syndrome helicase (BLM); RecQ-like DNA helicase BLM (Homo sapiens), P54132; recombinant BLM DNA unwinding, fluorescence dequenching; Potency, µM (highest dose often 56.1 µM), for inactives: at the highest dose activity change, negative = inhibition, hits mostly inhibitors; actives 0.2% (n = 350,000); AID 2528, 2010;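 note: plate controls were vehicle for no effect and no enzyme for full effect; nearly all actives have a fitted effect of over 35% in size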
GCN5L2 inh – qHTS Assay for Inhibitors of GCN5L2; actives 0.21% (n = 390,000); Potency, µM (highest dose often 58.9 µM), for inactives: top-dose activity change, negative = inhibition, actives largely listed as inhibitors; GCN5L2 HAT assay, ThioGlo1 CoA-SH fluorescence; Histone acetyltransferase KAT2A (Homo sapiens), Q92830; AID 504327, 2011
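Compounds, pin-transferred from DMSO stocks, meet 20nM GCN5L2 for 15 min before the reaction begins with H3(1-25) peptide (75uM) and acetyl-CoA (70uM). Thiol-reactive ThioGlo1 reports CoA release over 20 min at room temperature.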
APEX1 inh – qHTS Assay for Inhibitors of the Human Apurinic/apyrimidinic Endonuclease 1 (APE1) | DNA repair nuclease/redox regulator APEX1 (Homo sapiens), P27695 | recombinant APE1, TAMRA/BHQ-2 abasic DNA cleavage fluorescence | Potency, µM (highest dose often 65.8 µM), without a hit: at the top dose activity change, negative = inhibition, actives largely listed as inhibitors | actives 0.35% (n = 350,000) | AID 2517, 2012;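 note: plate controls were vehicle for no effect and reference inhibitor for full effect; nearly all actives have a fitted effect of over 55% in size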
Target sequence (P27695 whole entry, looked up): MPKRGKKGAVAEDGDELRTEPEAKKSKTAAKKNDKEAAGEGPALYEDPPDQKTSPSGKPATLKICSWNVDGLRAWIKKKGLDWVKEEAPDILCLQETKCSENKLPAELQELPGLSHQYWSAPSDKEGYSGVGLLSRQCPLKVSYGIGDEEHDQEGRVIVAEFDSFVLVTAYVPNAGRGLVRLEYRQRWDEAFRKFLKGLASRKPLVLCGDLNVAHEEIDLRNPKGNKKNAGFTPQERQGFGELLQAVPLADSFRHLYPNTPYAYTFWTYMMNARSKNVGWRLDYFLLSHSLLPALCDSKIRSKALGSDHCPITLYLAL
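Incision of a quenched TAMRA/BHQ-2 THF abasic-site duplex (50 nM) by 0.75 nM APE1, after 15 min compound preincubation, measured as fluorescence increase over three 60 s reads. Values normalized to buffer, DMSO and NSC13755 control wells.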
Active calls of the source: *; i = inactive; ? = inconclusive; . = no result given; ! = not confirmed by another sample; [ ] = another dose, or the depositor's remark. Shown is part of a subset that was picked to be rich in hits. Unless noted, calls come from the whole dose curve; as a rule, active = well fitted curve in the direction sought with a large enough effect; inconclusive = small, poorly fitted or top-dose-only effect, or another doubt; inactive = no such curve, though single readings can be large; an effect the other way counts as inactive or inconclusive. Unless noted, % is set by controls: 0 for no effect and ±100 for the full control effect; potency is the fitted concentration of half-maximal effect.

SMILES	TDP1 block	RECQ1 inh	JMJD2E inh	BLM helicase inh	GCN5L2 inh	APEX1 inh
COc1ccc(OC)c(NC(=O)Cn2c(=O)c3cccn3c3ccccc32)c1	5.2%	.	.	-8.2%	-17.4%	.
Nc1nc2ccccc2nc1N	6.2%	-6.8%	3.16µM*	-3.2%	-26.2%	-4.2%
Cc1c(Cl)cccc1NS(=O)(=O)c1cc2c(cc1Cl)CCC(=O)N2	0.7%	.	.	.	.	.
COc1ccc(Cn2ncc3c4sc(C)cc4n(C)c3c2=O)cc1	-3.3%	.	.	.	.	.
COc1ccc(/C=C/C(=O)NCc2ccccn2)cc1	1.2%	-42.0%	-0.2%	1.4%	-0.8%	-0.2%
COc1cccc(N=Nc2c(=O)[nH]n3c(=O)c4c([nH]c23)CCC4)c1	?	-16.1%	5.6%	-21.7%	-14.4%	?
C=CCN(c1ccccc1)S(=O)(=O)c1cccc(C(=O)Nc2ccncc2)c1	.	.	.	.	-0.9%	7.1%
Cc1ccc(CNC(=O)Cn2c3ncccc3c(=O)n2-c2ccc(C)cc2)cc1	2.6%	.	.	-1.0%	-6.3%	.
Cc1ccc(Nc2nc(NCc3ccco3)nc3nccnc23)c(C)c1	8.91µM*	.	.	.	.	.
N#CC(C#N)=C1C=C2C=C(N3CCCCCC3)CCC2CC1 (stereo unspecified)	6.7%	28.2µM*	-15.7%	12.6µM*	-7.9%	?
COc1ncc2nc(-c3cccs3)c(=O)n(CCC#N)c2n1	.	i	.	6.0%	35.5µM*	1.8%
CCS(=O)(=O)c1ccc(N=Nc2ccc(O)c3ncccc23)c(OC)c1	7.4%	2.3%	14.1µM*	-4.7%	-16.7%	8.6%
CC(C)(C)c1nn(-c2ccccc2)c2[nH]c(=O)c(CNc3ccc4c(c3)OCCO4)cc12	11.6%	-4.7%	0.2%	-12.7%	35.5µM*	?
O=C(NC(=S)NNC(=O)c1ccccc1O)c1cccnc1	1.2%	10.1%	20µM*	1.0%	-16.8%	-0.3%
O=C(c1ccccc1)C1CCN(C(=O)c2ccc(Cl)cc2)CC1	.	.	.	-3.4%	7.1%	54.2%
CC(C)C[C@H](NC(=O)[C@@H]1CCCN1C(=O)[C@H](Cc1ccccc1)NC(=O)[C@H](C)NC(=O)[C@H](CCC(=O)O)NC(=O)[C@H](C)NC(=O)[C@H](CO)NC(=O)[C@H](CCC(=O)O)NC(=O)[C@H](CC(=O)O)NC(=O)[C@H](CCC(=O)O)NC(=O)[C@H](C)NC(=O)CNC(=O)[C@H](CC(N)=O)NC(=O)[C@@H]1CCCN1C(=O)[C@H](Cc1ccc(O)cc1)NC(=O)[C@@H](NC(=O)[C@H](CCCCN)NC(=O)[C@@H](NC(=O)[C@@H]1CCCN1C(=O)[C@@H](N)CCCNC(=N)N)C(C)C)C(C)C)C(=O)N[C@@H](CCC(=O)O)C(=O)N[C@@H](Cc1ccccc1)C(=O)O	6.9%	-4.9%	.	3.6%	0.0%	11.8%
Clc1ccc(/C=N/N2CCN(Cc3ccccc3)CC2)cc1	.	.	.	3.7%	-1.3%	-3.7%
COc1ccc([C@@H]2CC(=O)c3c(O)cc(O[C@@H]4O[C@H](CO)[C@@H](O)[C@H](O)[C@H]4O[C@@H]4O[C@@H](C)[C@H](O)[C@@H](O)[C@H]4O)cc3O2)cc1	9.5%	-14.3%	.	-0.8%	-26.5%	11.7%
COC(=O)c1ccc(OCCOc2ccccc2C)cc1	79.4µM*	.	.	-7.8%	-17.2%	-14.3%
O=C(Nc1ccc([N+](=O)[O-])cc1Cl)c1cc(Cl)ccc1O	15.6%[56.1 µM]	-5.0%	-1.5%	2.7%	-18.5%	-24.0%
CN(C)/C=C1\SC(=S)N(c2ccc(Br)cc2)C1=O	4.3%	31.6µM*	2.7%	4.0%	-5.5%	28.2µM*
c1ccc(CNc2ncnc3c2ncn3Cc2ccccc2)cc1	-0.2%	.	.	.	.	.
COC(=O)Cc1[nH]n(-c2nc3ccccc3s2)c(=O)c1C(C)=Nc1ccc(Cl)cc1	.	i	35.5µM*	0.3%	-4.3%	11.4%
CC(C)C[C@H](NC(=O)[C@@H](Cc1c[nH]c2ccccc12)NC(=O)[C@H](Cc1ccc(O)cc1)NC(=O)[C@H](CO)NC(=O)[C@H](Cc1c[nH]c2ccccc12)NC(=O)[C@H](Cc1cnc[nH]1)NC(=O)[C@@H]1CCC(=O)N1)C(=O)N[C@@H](CCCN=C(N)N)C(=O)N1CCC[C@H]1C(=O)NCC(N)=O	10.2%	-4.6%	.	2.3%	-18.2%	?
CC(C)(C)N[S+](=O)([O-])c1cccc(-c2nnc(SCc3ccc(C(=O)O)cc3)n2-c2ccc(F)cc2)c1	.	.	.	.	.	25.6%
SMILES	TDP1 block	RECQ1 inh	JMJD2E inh	BLM helicase inh	GCN5L2 inh	APEX1 inh
N#CC1=C2SCN(C3CCCCC3)CN2C(=O)CC1c1ccc(Br)cc1 (stereo unspecified)	0.0%	.	.	-3.0%	35.5µM*	.
C[C@H]1CC2[C@@H]3CCC4=CC(=O)C=C[C@]4(C)[C@@]3(F)[C@@H](O)C[C@]2(C)[C@@]1(O)C(=O)CO (stereo partly specified)	4.0%	-5.2%	4.5%	.	.	-7.2%
CC(C)(C)NC(=O)CSc1nccn1Cc1ccccc1	3.9%	-6.7%	-1.1%	3.0%	3.55µM*	-1.7%
O=C1CC(c2ccccc2)Oc2cc(O)ccc21 (stereo unspecified)	.	.	.	-2.2%	-3.4%	11.4%
O=C(CCCl)Nc1cccc2cccnc12	-0.1%	.	.	.	.	.
CC(C)[C@H](NS(=O)(=O)c1cccc(Cl)c1)C(=O)OCC(=O)NC(=O)CN1CCCC1=O	25.1µM*	.	.	.	0.9%	13.4µM*
CCCCCCCCOc1c(OC)cc(/C=C/C(=O)N2CCN(c3ccc(C)c(C)c3)CC2)cc1OC	9.5%	-7.4%	.	-0.4%	-20.1%	-9.6%
CC1(C)S[C@H]2[C@@H](NC(=O)C(N)c3ccccc3)C(=O)N2[C@H]1C(=O)O (stereo partly specified)	?	?	?	-1.1%	.	20µM*
CCCC/C(O)=N\S(=O)(=O)c1ccc(N=NN(C)C)cc1	-2.5%	i	8.91µM*	-12.2%	0.6%	14.2%
Cc1cccc2c(N=NC(=O)c3ccc(NS(=O)(=O)c4cccs4)cc3)c(O)[nH]c12	50.1µM*	.	.	.	-14.3%	?
Cc1cccc(NC(=O)CN2C(=O)N/C(=C/c3cc(C)n(-c4cccnc4)c3C)C2=O)c1	6.2%	-1.0%	17.8µM*	-11.2%	-5.4%	-0.4%
